Source: PubChem BioAssay (several laboratories)
A selection: hits, their analogues and other compounds. The true share with any hit is near 0.9%.
Rv3671c inh – Rv3671c serine protease inhibitors, primary screen, biochemical, fluorescence polarization, M. tuberculosis H37Rv | hit rate 0.048% among 320,000 | AID 2606, 2010 | inhibition, % at 5.96 µM | P9WHR9;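 note: extracellular domain of Rv3671c used as enzyme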
TcdB GH inh – TcdB glycohydrolase inhibitors, primary screen, biochemical, single point, plate reader. Toxin B (Clostridioides difficile), P18177. TcdB glycohydrolase enzymatic assay. inhibition, % at 9.99 µM. hit rate 0.24% among 350,000; in the data active = inhibition above about 10%
Mtb BioA inh – M. tuberculosis BioA enzyme inhibitors, primary screen, biochemical, plate reader, single point, HTS; hit rate 0.096% among 360,000; AID 602481, 2012; 7,8-diaminopelargonic acid synthase BioA (Mycobacterium tuberculosis); purified M. tuberculosis BioA enzyme; inhibition, % at 9.99 µM; in the data active = inhibition above about 40%; inconclusive = no clear call, values can overlap the other calls
Mtb UGM inh – M. tuberculosis UGM enzyme inhibitors, primary screen, biochemical, fluorescence polarization, single point | purified UGM, fluorescence polarization probe displacement | inhibition, % at 10 µM | hit rate 0.06% among 320,000 | AID 504406, 2011; in the data active = inhibition above about 10%, passing the limit was not always enough; inconclusive = no clear call, values can overlap the other calls
Target sequence (P9WIQ1 whole entry, looked up): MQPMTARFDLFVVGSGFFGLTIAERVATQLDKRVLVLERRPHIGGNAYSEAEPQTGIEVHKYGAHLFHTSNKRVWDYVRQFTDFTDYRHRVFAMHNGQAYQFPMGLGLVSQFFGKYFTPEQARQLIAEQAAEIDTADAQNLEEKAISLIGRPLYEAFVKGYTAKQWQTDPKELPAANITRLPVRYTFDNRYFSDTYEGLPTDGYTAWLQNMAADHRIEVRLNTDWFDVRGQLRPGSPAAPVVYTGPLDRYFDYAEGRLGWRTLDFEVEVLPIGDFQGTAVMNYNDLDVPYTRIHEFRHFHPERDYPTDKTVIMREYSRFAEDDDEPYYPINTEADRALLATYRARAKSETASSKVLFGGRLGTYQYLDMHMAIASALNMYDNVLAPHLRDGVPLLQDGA
RecA splice inh – Mtb RecA intein splicing inhibitors, primary screen, biochemical, fluorescence, HTS. AID 2221, 2009. hit rate 0.75% among 290,000. cell-free RecA intein splicing. inhibition, % (concentration not given with the values); in the data active = inhibition above about 30%; inconclusive = no clear call, values can overlap the other calls
FadD28 FP inh – inhibitors of FadD28 bisubstrate probe binding, primary screen, biochemical, fluorescence polarization, single point. inhibition, % at 12.5 µM. hit rate 0.22% among 360,000; in the data active = inhibition above about 8.5%, passing the limit was not always enough; inconclusive = no clear call, values can overlap the other calls
Rv3671c cf – Rv3671c serine protease inhibitors, retest, confirmation, biochemical, fluorescence polarization, M. tuberculosis H37Rv | inhibition, % at 5.96 µM | shares compounds with Rv3671c inh | hit rate 40% among 140
A number is an active result; - = inactive; ? = inconclusive; . = no result given. Cut-off read from the data, not from the text of the source, unless noted: active = inhibition above about 38%; inactive = the rest.

SMILES | Rv3671c inh | TcdB GH inh | Mtb BioA inh | Mtb UGM inh | RecA splice inh | FadD28 FP inh | Rv3671c cf
CCOC(=O)c1c(-c2cccs2)csc1NC(=O)CC(C)C | - | . | - | - | - | - | .
C[C@@H]1CCCCO[C@H](CN(C)S(=O)(=O)c2ccccc2)[C@H](C)CN([C@@H](C)CO)C(=O)c2cc(NS(=O)(=O)c3cccs3)ccc2O1 | . | - | - | . | . | . | .
O=C(N/N=C/c1cc(Br)c(O)c(Br)c1O)c1ccc2c(c1)OCCO2 | 42 | - | - | - | - | 12 | -
CC12CCC(=O)N1C(C(=O)Nc1cc(C(F)(F)F)ccc1N1CCCCC1)CS2 (stereo not given) | 40 | - | . | - | - | - | -
Nc1ccc(Nc2nc3ccccc3[nH]2)cc1 | 50 | - | - | - | - | - | 46
CC(C)(C)c1ccc(C2C(C#N)=C(N)Oc3n[nH]c(-c4cccnc4)c32)cc1 (stereo not given) | - | - | - | - | - | - | .
Cn1c(/C(C#N)=C/c2ccc(-c3ccc(S(N)(=O)=O)cc3)o2)nc2ccccc21 | 47 | . | - | - | . | 11 | -
Cc1ccc(-n2c(SCC(=O)Nc3ccc4c5c(cccc35)CC4)nc(O)cc2=O)cc1 | 45 | - | . | - | - | - | -
Oc1ccc(/C=N/Nc2ccnc3cc(Cl)ccc23)cc1O | 54 | - | . | - | - | 12 | -
C[C@H](CO)N1C[C@H](C)[C@H](CN(C)C(=O)Nc2ccc(C(F)(F)F)cc2)Oc2c(NC(=O)CCCCCC(=O)Nc3ccccc3N)cccc2C1=O | . | - | . | . | . | . | .
CCCNC(=O)[C@H]1[C@H](CO)[C@H]2Cn3c(ccc(-c4cccc(OC)c4)c3=O)[C@@H]1N2CC | . | - | . | . | . | . | .
C(=N\Nc1nc2ccccc2[nH]1)/c1cccc2cccnc12 | 38 | - | - | - | - | - | -
CO[C@@H]1CN(C)C(=O)c2ccc(NC(=O)Nc3ccccc3F)cc2OC[C@@H](C)N(C(C)=O)C[C@H]1C | . | - | . | . | . | . | .
CCNC(=O)[C@@H]1[C@@H](CO)[C@@H]2Cn3c(ccc(C4=CCCCC4)c3=O)[C@@H]2N1C(=O)CC1CC1 | . | - | - | . | . | . | .
O=C(N/N=C/c1c(O)n(C2CCCCC2)c(=S)[nH]c1=O)c1ccccc1 | - | - | - | - | - | - | .
O=[N+]([O-])c1ccccc1S(=O)(=O)Nc1ccc(S(=O)(=O)Nc2nccs2)cc1 | - | - | - | - | - | - | .
O=[N+]([O-])c1ccc(NCc2ccccc2)c2nonc12 | 49 | - | . | - | - | . | 43
COc1cccc(/C=N/Nc2ccc([N+](=O)[O-])cn2)c1O | 81 | - | - | - | - | - | -
COc1ccc(S(=O)(=O)N2CCCCN3[C@H](C2)[C@H](c2ccc(C4=CCCCC4)cc2)[C@@H]3CO)cc1 | . | - | - | . | . | . | .
CC(C)(C)c1ccc(Oc2coc3cc(OCC(=O)O)ccc3c2=O)cc1 | 49 | - | . | - | - | - | -
Cc1nn(-c2ccccc2)c2c1C1(C(=O)N(C)c3ccccc31)C(C#N)=C(N)O2 (stereo not given) | - | . | . | - | - | - | .
C[C@H]1CN([C@@H](C)CO)C(=O)c2cc(-c3cncnc3)cnc2O[C@@H]1CN(C)CC1CCCC1 | . | - | - | . | . | . | .
Oc1ccc(/C=N/Nc2ccc(C(F)(F)F)cn2)cc1 | - | - | . | - | - | - | .
CCc1cc(=O)oc2cc(C)cc(OC(=O)c3ccco3)c12 | 58 | . | - | - | - | - | 78
CCCc1cc(=O)oc2cc(C)cc(OCC(=O)NC3CCN(Cc4ccccc4)CC3)c12 | 125 | - | - | - | - | - | -
SMILES | Rv3671c inh | TcdB GH inh | Mtb BioA inh | Mtb UGM inh | RecA splice inh | FadD28 FP inh | Rv3671c cf
O=C1c2c(O)cccc2Cc2cccc(O)c21 | 58 | - | - | - | . | - | -
C[C@H](NC(=O)[C@H]1[C@H](CO)[C@H]2Cn3c(ccc(C4=CCCC4)c3=O)[C@@H]1N2C(=O)C1CC1)c1ccccc1 | . | - | . | . | . | . | .
O=S(=O)(c1ccc(Br)cc1)c1cnc2ccccc2n1 | - | - | . | - | - | - | .
Cc1cc(OC(=O)c2ccco2)c2c(C)cc(=O)oc2c1 | 47 | . | . | - | - | - | 74
CCN(Cc1ccccc1)C(c1ccncc1)c1nnnn1C(C)(C)C (stereo not given) | - | . | - | - | . | - | .
C[C@H]1CN([C@@H](C)CO)C(=O)c2cccc(NC(=O)CCCCCC(=O)Nc3ccccc3N)c2O[C@@H]1CN(C)Cc1ccc(-c2ccccc2)cc1 | . | - | . | . | . | . | .
CCOC(=O)NC(=O)/C(C#N)=C\Nc1sccc1C(=O)OC | 41 | - | . | - | - | - | -
CCCCCCCCCCOC(=O)Cn1c(COc2ccc(Cl)cc2)[n+](C)c2ccccc21 | - | - | - | - | - | - | .
CCN(CC)CC(=O)Nc1sc(C)cc1C(=O)c1ccccc1 | - | - | - | - | - | - | .
Cc1ccc(S(=O)(=O)Nc2ccc3c(c2)C(=O)N([C@@H](C)CO)C[C@H](C)[C@H](CN(C)Cc2ccncc2)OCCCC[C@H](C)O3)cc1 | . | - | - | . | . | . | .
Cn1c(O)c(/C=N/NC(=O)c2cc3ccccc3cc2O)c2ccccc21 | 47 | - | - | - | - | ? | -
C[C@@H]1CN([C@H](C)CO)C(=O)c2cc(C#Cc3ccccn3)cnc2O[C@@H]1CN(C)Cc1ccncc1 | . | - | - | . | . | . | .
Nc1ccc2nc(-c3ccc(-c4nc5ccc(N)cc5[nH]4)cc3)[nH]c2c1 | 39 | - | . | - | - | . | 50
COc1ccc(-c2cc(C(F)(F)F)nc(S(=O)(=O)CCC(=O)N3CCOCC3)n2)cc1 | 60 | . | - | - | - | - | -
CC1=C(C(N)=O)C(c2ccccc2)n2nc(-c3cccc(C)c3)nc2N1 (stereo not given) | 65 | - | - | - | - | - | 60
Cc1cc(NS(=O)(=O)c2ccc(Nc3nc(-c4sc(NC(=O)c5ccccc5)nc4C)cs3)cc2)no1 | 63 | . | . | - | - | . | 50
CNc1nc(-c2ccccn2)nnc1-c1ccccc1 | - | . | - | - | - | - | .
C=C1c2cccc(O)c2C(O)=C2C(=O)[C@]3(O)C(O)=C(C(N)=O)C(=O)[C@@H](N(C)C)[C@@H]3[C@@H](O)[C@H]12 | 50 | - | - | - | - | - | -
O=C(NCc1ccco1)c1cccc(Nc2nc3ccc(Br)cc3[nH]2)c1 | 40 | - | - | - | - | - | 44
O=c1[nH]nc(CNc2ccc(O)cc2)c2ccccc12 | 40 | . | - | - | - | - | -
O=C(NCC1CCCO1)c1onc(CSc2ccc(Cl)cc2)c1C(=O)O (stereo not given) | 84 | . | - | - | - | - | -
c1ccc(-c2nc3cc4ccccc4cc3[nH]2)nc1 | 39 | . | - | - | - | - | 44
CCCc1cn(CC[C@H]2CC[C@H](NC(=O)C3CC3)[C@@H](CO)O2)nn1 | . | - | - | . | . | . | .
CCNc1cc(O)ccc1C | 63 | . | - | - | . | - | -
